An excerpt weighted towards active compounds, which were near 17% of everything screened.
TDP1 cell CPT = qHTS for Inhibitors of human tyrosyl-DNA phosphodiesterase 1 (TDP1): qHTS in cells in presence of CPT | chicken DT40 Tdp1-/-;hTDP1 cells + 20 nM CPT, ATP luminescence, 48 h | Potency, µM (highest dose often 46.2 µM), without a hit: at the top dose activity change, negative = growth inhibition, actives largely listed as inhibitors | AID 686979, 2013 | 420,000 tested, 12% active; also: % is scaled to controls: 0 for no effect and ±100 for the full control effect; nearly all actives have a fitted effect of over 55% in size
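Chicken DT40 Tdp1-/- cells stably complemented with human TDP1 were seeded at 400 cells/well in medium containing 20 nM camptothecin, exposed to pin-transferred compounds, and grown at 37 °C for at least 48 hr. Viability was read as ATP luminescence.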
HT1080 IDH1KD tx = qHTS for induction of synthetic lethality in tumor cells producing 2HG: qHTS for the HT-1080-IDH1KD cell line; HT-1080 IDH1 knockdown viability, ATP luminescence, 48 h; Potency, µM (top dose mostly 46.1 µM), for the others: at the highest dose activity, negative = toxicity, hits mostly cytotoxic; 360,000 tested, 2% active;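 also: 0% = DMSO wells and -100% = cell-free medium wells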
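Viability of IDH1-knockdown HT-1080 fibrosarcoma cells was assessed by CellTiter-Glo after 48 h at 37 °C with titrated compound; concentration-effect curves were classified by fit quality and response size.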
HepG2 viability = qHTS for Inhibitors of TGF-b: Cytotox Counterscreen; HepG2 CAGA-GFP viability, ATP luminescence, 18 h; Potency, µM (series often up to 46.1 µM), for inactives: at the top dose activity change, negative = cytotoxicity, usual class: cytotoxic; 410,000 tested, 0.76% active
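HepG2 CAGA-GFP cells (1000/well, DMEM with 1% FBS) received compound, then TGF-beta at 500 pg/mL final, and were incubated 18 hours at 37 degrees C. Viability was read by CellTiter-Glo luminescence. Media-only wells were set as complete cell-killing and DMSO as no toxicity.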
TDP1 cell noCPT = qHTS for Inhibitors of human tyrosyl-DNA phosphodiesterase 1 (TDP1): qHTS in cells in absence of CPT; DT40 Tdp1-/- hTDP1 cells, no CPT, ATP luminescence, 48 h; Potency, µM (titrated, usually from 46.2 µM), for the others: at the highest dose activity change, negative = growth inhibition, usual class: inhibitors; AID 686978, 2013; 420,000 tested, 15% active; also: % is scaled to controls: 0 for no effect and ±100 for the full control effect; nearly all actives have a fitted effect of over 55% in size
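Growth kinetics read by CellTiter-Glo luminescence after ≥48 hr at 37 °C. Cells: DT40 Tdp1-/- stably carrying human TDP1, 400 per well, compound exposure in the absence of CPT (DMSO vehicle).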
TGFb inhibitor = qHTS for Inhibitors of TGF-b; AID 588855, 2011; Potency, µM (top dose mostly 46.1 µM), without a hit: top-dose activity, negative = inhibition, actives largely listed as inhibitors; 410,000 tested, 1.2% active; HepG2 CAGA-GFP TGF-b/SMAD3 reporter, GFP fluorescence, 18 h; TGF-beta stimulated, 500 pg/mL final; also: % is scaled to controls: 0 for no effect and ±100 for the full control effect; nearly all actives have a fitted effect of over 65% in size
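Inhibition was scored as loss of TGF-beta-induced (500 pg/mL final, 18 hours, 37 degrees C) GFP in HEPG2 cells carrying a CAGA-GFP reporter, in DMEM with 1% FBS. Well GFP was summed per cell; Activity was normalised to unstimulated and stimulated DMSO wells, then concentration-response fitting.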
HT1080NT lethal = qHTS for induction of synthetic lethality in tumor cells producing 2HG: qHTS for the HT-1080-NT fibrosarcoma cell line. HT-1080-NT fibrosarcoma viability, CellTiter-Glo ATP luminescence, 48 h. 360,000 tested, 1.6% active. Potency, µM (doses to about 46.1 µM), inactives show top-dose activity, negative = less viability, actives largely listed as cytotoxic;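 also: NT is the 2HG producing partner of a matched IDH1 knockdown line; 0% = DMSO-treated cells and -100% = media-only wells without cells; nearly all actives have a fitted effect of over 55% in size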
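Fibrosarcoma NT cells, 750 per well in 5% FBS RPMI, were exposed to compound for 48 hours. Viability: CellTiter-Glo luminescence.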
* hit, by the source's call; u = inconclusive; x = no result given; ! = not active in a repeat; [ ] = remark or other dose. Calls follow the shape of the dose curve; as a rule, active = well fitted curve in the direction sought with a large enough effect; inconclusive = small, poorly fitted or top-dose-only effect, or another doubt; inactive = no such curve, though single readings can be large; an effect the other way counts as inactive or inconclusive. Potency is read from the fitted curve at half-maximal effect.

SMILES | TDP1 cell CPT | HT1080 IDH1KD tx | HepG2 viability | TDP1 cell noCPT | TGFb inhibitor | HT1080NT lethal
Cc1[nH]c2ccccc2c1C(=O)CN1CCN(C/C=C/c2ccccc2)CC1 | u | u | -11.2% | 18.4µM* | -6.2% | 23.1µM*
COc1cc(NC(=O)c2ccc(Cl)cc2)c(OC)cc1NC(=O)CN1CCOCC1 | u | 11.5% | -4.6% | u | -14.4% | 21.4%
CN1CCN(C(=O)/C(=C/c2ccccc2)c2ccccc2)CC1 | -20.2% | -1.2% | -35.7% | -14.6% | -18.9% | -9.9%
COc1ccc(C)cc1NS(=O)(=O)c1ccc2c(c1)N(C)CCO2 | u | -6.3% | -15.9% | 14.6µM* | -18.9% | 4.1%
CCN(c1ccccc1)S(=O)(=O)c1ccc(N)c(OC)c1 | u | u | -13.3% | -76.5% | 1.7% | u
N#Cc1ccccc1Cn1c(=O)n(Cc2ccc(C(=O)NC3CCN(Cc4ccccc4)CC3)cc2)c(=O)c2ccccc21 | 2.4% | x | 0.0% | 7.3% | 0.7% | x
COC(=O)[C@]12CCCCC=C1N(Cc1cccc3ccccc13)C(=O)[C@H](CC(=O)NCCC(C)C)C2 | 18.4µM* | u | x | 14.6µM* | x | u
COCCCNc1ccn2nc(-c3ccc(OCc4ccccc4)cc3)cc2n1 | 16.4µM* | u | -48.6% | u | -0.5% | 9.3%
CCOC(=O)C1(Cc2cccc(OC)c2)CCN(C/C=C/c2ccc(OC)cc2)CC1 | 5.8µM* | u | -23.5% | 5.17µM* | -2.4% | 13µM*
COC(=O)CCNC(=O)Cc1c(C)n(C(=O)c2ccc(Cl)cc2)c2ccc(OC)cc12 | u | -0.9% | 2.3% | u | 7.3% | -28.2%
COc1ccc(/C=C/C(=O)OCC(=O)NCc2ccccc2)cc1OC | 20.6µM* | u | 8.2% | 16.4µM* | 8.1% | -1.6%[9.24 µM]
CCC(=O)Nc1cc(NC(=O)CSc2ncc(-c3ccc(F)cc3)n2Cc2ccco2)ccc1C | -14.1% | -2.4% | -17.7% | 6.2% | -11.3% | -1.0%
Clc1cccc(Cc2c(C3CCCCC3)nc3c4ccccc4ccn23)c1 | u | -12.9% | x | 16.4µM* | x | -6.3%
O=C1NC[C@@H](CCCCN2C[C@H](Cc3ccc(O)cc3)N(CCc3ccc(O)cc3)C(=O)C2=O)N(CCc2ccc(O)cc2)C1=O | 3.3% | 12.8% | x | -7.7% | x | 21.8%
COc1ccc(OC)c(NC(=O)Nc2cc(NC(=O)Nc3cc(OC)ccc3OC)c(C)nc2C)c1 | -8.6% | 23.1µM* | -6.0% | u | 16.8% | 18.4µM*
CCCCc1c(-c2ccccc2OC)ncn1Cc1ccc(Cl)cc1 | 13µM* | 18.4µM* | x | 11.6µM* | x | u
O=C(O)Cn1nnc(-c2cccs2)n1 | -6.1% | 3.4% | 3.16µM* | -3.1% | -3.2% | 2.0%
N=C1SCC(=O)N1c1ccccc1Cl | 19.5% | 1.3% | -9.0% | -11.3% | -9.3% | 3.6%
CCN(CC)c1ncnc2c1ncn2[C@H]1CN(Cc2ccco2)C[C@@H](CO)O1 | u | 9.3% | -4.5% | -18.2% | -1.0% | 19.2%
Cc1ccc2nc(C(=O)N3CCCC(Nc4ccc(F)cc4)C3)cn2c1 (stereo not drawn) | -20.1% | -4.1% | -22.6% | -5.6% | -13.2% | -0.1%
O=C(Nc1ccc(F)cc1)C1CCN(c2nc3ccccc3n3cccc23)CC1 | u | x | 2.2% | u | 0.0% | x
CCn1c(COc2ccccc2C)nnc1SCC(=O)OC | -12.9% | 11.0% | 7.3% | -2.8% | -10.0% | 10.6%
CCC(CO)Oc1cc(NCc2ccccc2O)c2ncn(C(C)C)c2c1 (stereo not drawn) | 14.6µM* | -7.0% | -12.2% | 18.4µM* | -15.8% | u
CC(C)Oc1cccc(NC(=O)C2(C)CCN2C(C)C)c1 (stereo not drawn) | u | 20.0% | -0.1% | u | -20.8% | 24.5%
Cc1ccc(C(=O)NC(=S)Nc2cccc(-c3nc4ccccc4s3)c2)cc1 | u | 15.9% | -31.0% | -26.6% | 1.1% | 15.0%
SMILES | TDP1 cell CPT | HT1080 IDH1KD tx | HepG2 viability | TDP1 cell noCPT | TGFb inhibitor | HT1080NT lethal
COc1cc(CNC(=O)c2ccc3c(c2)c(C)c(C)n3Cc2cccc(C)c2)cc(OC)c1OC | 18.4µM* | x | -13.6% | 8.2µM* | 11.9% | x
Cc1ccc(N/C(N)=N/c2nc(C)cc(C)n2)cc1 | 14.6µM* | 1.1% | -1.6% | 20.6µM* | 0.0% | 0.6%
CCOC(=O)c1cnn(-c2ccc(C(=O)Nc3cccc(C(C)=O)c3)cc2)c1N | 2.06µM* | x | -9.8% | u | 1.6% | x
Cc1ccccc1CN1C(=O)/C(=C\c2ccc(C(=O)NCCN3CCOCC3)cc2)Sc2ccccc21 | u | u | -36.6% | u | u | u
O=C(NCc1ccccc1Cl)C(=O)NCC(c1ccco1)S(=O)(=O)c1cccs1 (stereo not drawn) | u | x | -40.2% | 16.4µM* | -25.5% | x
Cc1ccc(-n2c3nc(=O)[nH]c(=O)c-3cc3c(C)nn(-c4ccccc4)c32)cc1Cl | 1.7% | x | 5.0% | -26.2% | 5.8% | x
Cc1ccc(C(=O)N2CCN(c3ccc(F)cc3)CC2)cc1NC(=O)c1nsc2ccccc12 | 16.4µM* | x | 4.5% | 20.6µM* | u | x
O=C1C[C@@H]2c3c(cccc3CN1Cc1ccc(Br)cc1)C[C@@H](O)[C@H]2O | -1.9% | 7.3% | -5.5% | -22.5% | 1.3% | 2.2%
COc1cc(OC)c(C(=O)OC(C)C(=O)Nc2cccc(C(F)(F)F)c2)cc1OC (stereo not drawn) | 23.1µM* | -19.8% | -3.6% | u | u | -2.5%
CC(=O)OC1[C@H](Oc2c(O)c(C)c3c4c2[C@@H](C)CC[C@@H]4[C@@H](C)C[C@@H]3C=C(C)C)OC[C@@H](O)[C@@H]1O (stereo partly drawn) | 4.7% | 9.8% | -48.1% | -30.8% | 11.2µM* | -22.2%
CCOC(=O)[C@@H]1[C@H]2COc3ccccc3[C@@H]2N2C(=O)N(c3ccc(C(F)(F)F)cc3)C(=O)[C@@]12C | 13µM* | -3.1% | -22.0% | 23.1µM* | 0.0% | -13.8%
COc1ccc(N2CCN(C(=O)c3cnn(-c4ccc(OC)cc4)c3C3CCN(C(=O)OC(C)(C)C)CC3)CC2)cc1 | 18.4µM* | x | 8.7% | u | 4.5% | x
COc1ccc(OCC(=O)NNC(=O)C(=O)Nc2cc(OC)ccc2OC)cc1 | u | -1.7% | -4.7% | -20.5% | -5.6% | -1.9%
Cc1ccc(N2CCN(C(=O)c3cc(-c4ccc(F)cc4)[nH]c3C)CC2C)cc1 (stereo not drawn) | u | 18.4µM* | -26.7% | 20.6µM* | u | 23.1µM*

Assay outcomes as filed in PubChem BioAssay.
